Results on five compounds are retold here after PubChem BioAssay.

Inconclusive results are not listed. Calls of active or inactive are those of the source.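 How the source made its calls, unless noted: active means percent response above a set limit, the screen-wide mean plus 3 SD (cut at about 130% in these data); inactive means the rest.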

Assay [1] is described as follows: yeast TOR pathway RPL19A-GFP modulators, primary screen, cell-based, S. cerevisiae, multiplex flow cytometry (AID 1862; in the data active means percent of DMSO control GFP below about 86%;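 further: lower values mimic rapamycin by blocking the RPL19A rise seen in DMSO cells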). The settings on record: S. cerevisiae RPL19A-GFP strain, flow cytometry fluorescence, 3 h; at 10 µM; stronger effect = lower value. On the technique in general: A flow cytometer gives signals particle by particle.
Assay [2] in a line: modulators of MEP2-GFP levels in yeast, primary screen, S. cerevisiae, multiplex flow cytometry (AID 1867;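 active means GFP response, as percent of the DMSO control, above the screen-wide mean plus 3 SD, about 139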;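 further: median GFP channel fluorescence of barcode-gated MEP2-GFP cells measured by flow cytometry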). The settings on record: S. cerevisiae MEP2-GFP strain, 3 h, at 10 µM, stronger effect = higher value, 100% means same as DMSO wells.
Assay [3] is described as follows: modulators of CIT2-GFP expression in yeast, primary screen, S. cerevisiae, GFP fusion, multiplex flow cytometry (AID 1870).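 Further: barcoded CIT2-GFP strain pooled with four other GFP strains with rapamycin as positive control; median GFP fluorescence per well over plate mean of DMSO wells so 100% = DMSO.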 Particulars: 3 h, at 10 µM, stronger effect = higher value.
The nature of assay [4]: modulators of LAP4-GFP expression in yeast, primary screen, S. cerevisiae, multiplex flow cytometry (AID 1873;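 active means GFP signal, as percent of the solvent control, above the screen mean plus 3 SD, about 149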). The settings on record: 3 h, at 10 µM, stronger effect = higher value.
Assay [5] can be described thus: modulators of AGP1-GFP expression in yeast TOR pathway, primary screen, cell-based, multiplex flow cytometry, S. cerevisiae (AID 1887;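 active means GFP signal above the screen-wide mean plus 3 SD, that is over about 124.5% of the solvent control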;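 further: AGP1-GFP fusion strain of S. cerevisiae within a five-strain barcoded multiplex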). Particulars: 3 h, at 10 µM, stronger effect = higher value.
Assay [6] in a line: inhibitors of CD8+ T cell-vesicle binding, pilot screen, LFA-1/ICAM-1 modulator project, MLPCN validation set, flow cytometry (AID 2523;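 active means response below a set limit, under 55% cells CD8-positive and vesicle-bound, and CD8 cells' 90th-percentile brightness under 279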;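 on vesicle binding response: mean PE anti-B7-1 fluorescence of CD8+ cells relative to row control; 100% = QL9-loaded vesicles with DMSO vehicle in the same plate row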). Particulars: 2C mouse CD8+ T cells, at 7 µM, stronger effect = lower value; double positive events: measured here: CD8+/vesicle+ event percentage.
The target of assay [7] is Integrin beta-1 (Homo sapiens) + Integrin alpha-4 (Homo sapiens) (UniProt P13612+P05556). The assay can be described thus: inhibition of HUTS-21 binding to VLA-4, pilot screen, VLA-4 allosteric modulator project, U937 cells, HUTS-21 mAb, flow cytometry, validation set (AID 2674;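 active means inhibition above 50%, about 3 SD of the validation set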;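 further: antibody binding induced by the VLA-4 ligand LDV present at three times its Kd; 0% = LDV ligand with antibody and no compound and 100% = antibody without LDV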). The settings on record: HUTS-21 LIBS mAb binding, at 6.7 µM, stronger effect = higher value, binding induced by LDV ligand.

Assay [8] in a line: superoxide lowering in aged yeast cells, pilot screen, validation compound set (AID 2706;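 active means superoxide response below 65% of plate, a cut near 3 SD across the whole screen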;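 further: yeast exposed to compound for one week at 30 degrees C before staining; 100% = mean of all compound wells on the same plate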). Particulars: S. cerevisiae aging, superoxide DHE fluorescence; at 10 µM; stronger effect = lower value.
Assay [9] has as its target Beta-adrenergic receptor kinase 1 (Homo sapiens) (UniProt P25098). Briefly: GRK2 binders displacing RNA aptamer, biochemical, validation, human GRK2, bead flow cytometry (AID 488806;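 active means aptamer binding inhibition above 30%, about 3 SD of noise from non-fluorescent compounds; inactive means inhibition at or below 30%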). The settings on record: bead-bound GRK2, FAM-aptamer displacement, at 10 µM, stronger effect = higher value.
In assay [10] the target is Beta-2 adrenergic receptor (Homo sapiens) (UniProt P07550). Briefly: beta2AR agonists driving receptor internalization, pilot screen, cell-based, FAP fluorogen, flow cytometry, validation set (AID 504459;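 active means percent response above 42, roughly 3 SD of non-fluorescent test compounds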;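 further: agonist-driven loss of surface beta2AR via internalization measured by FAP dye flow cytometry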). The settings on record: Am2.2-beta2AR cells, FAP surface receptor flow cytometry; at 10 µM; stronger effect = higher value.
For assay [11], the target named is AP-2 complex subunit beta (Homo sapiens) (UniProt P63010). Briefly: inhibitors of arrestin peptide binding to AP2, pilot screen, biochemical, validation set, GST-AP2 beads, flow cytometry (AID 504541;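 active means inhibition above 54%, about 3 SD of non-fluorescent compounds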;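 further: AP2 carries R879A mutation and is captured from E. coli lysate; bead-bound FITC arrestin peptide fluorescence measuring arrestin peptide binding to AP2; 0% = DMSO wells and 100% = excess unlabeled arrestin peptide control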). Particulars: FITC arrestin peptide, at 10 µM, stronger effect = higher value, AP2 beta2 appendage fragment, R879A mutant.
Assay [12] can be described thus: yeast V-ATPase proton transport modulators, S. cerevisiae, pHLuorin, HTS validation (AID 504600; in the data active means response above about 15%;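 further: plate controls were DMSO for no effect and reference compound for full effect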). The settings on record: S. cerevisiae pHLuorin cytosolic pH, at 10 µM, stronger effect = higher value.
Assay [13] relates to anti-desmoglein-3 scFv antibody binding to human DSG3. Briefly: inhibitors of anti-DSG3 scFv binding to DSG3, pilot screen, biochemical, validation compound set, bead-based, flow cytometry (AID 588368;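 active means binding below the plate cutoff, the plate median minus 3 SD, with a reading above zero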;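 further: signal is the median channel fluorescence of bead-bound GFP antibody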). Particulars: Protein G beads, DSG3-Fc, scFv-GFP binding, at 10 µM, stronger effect = lower value.
A short description of assay [14]: inhibitors of fungal efflux pumps CDR1, CDR2, MDR1, pilot screen, validation compound set, multiplex, phenotypic (AID 588506;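 active means efflux inhibition above 0.42, the validation set average plus 4 SD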;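 further: Nile Red retained in cells so higher fluorescence means more efflux inhibition; 0 = negative control wells and 1 = enniatin B 25 µM full block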). Particulars: S. cerevisiae pump-expressing triplex, Nile Red efflux flow cytometry; at 10 µM; stronger effect = higher value; the pumps come from Candida albicans.
The target of assay [15] is ATP-binding cassette sub-family B member 6 (Homo sapiens) (UniProt Q9NP58). The assay can be described thus: ABCB6 transporter inhibitors, pilot screen, K562-ABCB6 cells, flow cytometry, validation set (AID 588550;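 active means inhibition above the screen-wide mean plus 3 SD, about 51%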;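 further: 0% = DMSO wells and 100% = benzethonium chloride 70 µM positive control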). The settings on record: K562-ABCB6 porphyrin accumulation, 1 h, at 10 µM, stronger effect = higher value.
Assay [16] can be described thus: promoters of myeloid differentiation in arrested cells, primary screen, cell-based, GFP/MAC1 double positive, flow cytometry, validation set (AID 588685;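 active means differentiation response of at least 50%, scaled between solvent and reference control, from cells with both markers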;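 further: compound exposure lasts four days before antibody staining and flow analysis; 0% = DMSO wells and 100% = 5 µM fulvestrant positive control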). The settings on record: ER-HoxA9 marrow cells, stronger effect = higher value, normalized: vehicle 0, fulvestrant 100.

Chain of ATP-binding cassette sub-family B member 6 (Homo sapiens) (Q9NP58 whole entry, looked up): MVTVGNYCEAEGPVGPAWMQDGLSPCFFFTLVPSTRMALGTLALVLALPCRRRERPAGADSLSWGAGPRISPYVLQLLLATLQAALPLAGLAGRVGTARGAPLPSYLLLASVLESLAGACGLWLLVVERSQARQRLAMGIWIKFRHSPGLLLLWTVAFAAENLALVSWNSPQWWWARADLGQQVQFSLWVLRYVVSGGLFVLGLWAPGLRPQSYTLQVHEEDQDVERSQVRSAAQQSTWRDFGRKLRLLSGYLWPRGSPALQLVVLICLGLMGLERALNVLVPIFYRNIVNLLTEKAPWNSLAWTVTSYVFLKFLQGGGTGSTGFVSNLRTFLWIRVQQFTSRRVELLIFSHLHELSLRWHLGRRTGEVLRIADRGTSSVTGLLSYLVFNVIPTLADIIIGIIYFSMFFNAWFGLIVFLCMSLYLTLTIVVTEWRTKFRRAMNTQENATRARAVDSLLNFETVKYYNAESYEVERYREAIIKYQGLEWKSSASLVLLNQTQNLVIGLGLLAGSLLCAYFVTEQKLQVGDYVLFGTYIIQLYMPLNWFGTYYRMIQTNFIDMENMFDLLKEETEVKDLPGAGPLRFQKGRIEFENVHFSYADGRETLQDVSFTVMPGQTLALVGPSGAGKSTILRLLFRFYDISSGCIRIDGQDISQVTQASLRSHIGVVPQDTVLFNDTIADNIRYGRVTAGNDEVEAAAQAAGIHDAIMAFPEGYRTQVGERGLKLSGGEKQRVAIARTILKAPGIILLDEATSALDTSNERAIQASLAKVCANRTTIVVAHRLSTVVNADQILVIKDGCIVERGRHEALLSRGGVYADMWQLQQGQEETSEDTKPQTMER
Chain of Beta-2 adrenergic receptor (Homo sapiens) (P07550 whole entry, looked up): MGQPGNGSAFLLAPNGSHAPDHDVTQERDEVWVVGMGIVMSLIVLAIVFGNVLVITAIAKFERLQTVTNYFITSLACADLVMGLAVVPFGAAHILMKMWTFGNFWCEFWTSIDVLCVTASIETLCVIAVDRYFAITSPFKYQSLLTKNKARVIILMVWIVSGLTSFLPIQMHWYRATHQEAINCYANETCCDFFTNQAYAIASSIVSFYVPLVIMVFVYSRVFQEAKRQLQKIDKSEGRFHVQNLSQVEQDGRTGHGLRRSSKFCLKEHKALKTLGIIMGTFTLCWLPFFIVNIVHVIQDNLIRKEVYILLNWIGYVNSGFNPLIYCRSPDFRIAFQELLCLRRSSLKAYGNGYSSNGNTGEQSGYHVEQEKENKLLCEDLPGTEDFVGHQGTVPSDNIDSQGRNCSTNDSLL
Chain of AP-2 complex subunit beta (Homo sapiens) (P63010 whole entry, looked up, the tested form may be a part, one chain of several): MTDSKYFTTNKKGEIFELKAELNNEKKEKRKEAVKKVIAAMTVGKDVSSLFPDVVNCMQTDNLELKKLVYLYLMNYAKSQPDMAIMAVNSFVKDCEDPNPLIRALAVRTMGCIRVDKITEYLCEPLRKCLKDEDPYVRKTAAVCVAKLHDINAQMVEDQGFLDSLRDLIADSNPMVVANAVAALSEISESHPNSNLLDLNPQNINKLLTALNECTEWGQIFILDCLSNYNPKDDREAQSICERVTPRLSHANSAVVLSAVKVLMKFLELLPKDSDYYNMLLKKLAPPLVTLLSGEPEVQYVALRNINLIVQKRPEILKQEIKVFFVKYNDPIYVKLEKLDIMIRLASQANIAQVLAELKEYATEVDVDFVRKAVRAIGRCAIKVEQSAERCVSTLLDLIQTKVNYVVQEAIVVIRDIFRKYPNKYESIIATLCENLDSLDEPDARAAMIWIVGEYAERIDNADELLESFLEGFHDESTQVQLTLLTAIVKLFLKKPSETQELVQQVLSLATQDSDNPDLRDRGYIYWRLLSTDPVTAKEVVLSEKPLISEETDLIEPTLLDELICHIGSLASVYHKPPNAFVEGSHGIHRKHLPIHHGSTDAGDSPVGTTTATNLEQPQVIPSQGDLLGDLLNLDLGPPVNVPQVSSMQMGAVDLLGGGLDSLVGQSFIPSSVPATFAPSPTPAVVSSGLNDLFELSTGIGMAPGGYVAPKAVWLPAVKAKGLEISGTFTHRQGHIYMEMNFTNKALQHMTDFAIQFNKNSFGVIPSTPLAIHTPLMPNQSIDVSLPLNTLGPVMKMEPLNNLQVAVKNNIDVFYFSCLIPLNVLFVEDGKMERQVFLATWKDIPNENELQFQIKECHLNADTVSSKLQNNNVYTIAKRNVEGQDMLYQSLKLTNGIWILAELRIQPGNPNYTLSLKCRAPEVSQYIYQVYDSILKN
Chain of Beta-adrenergic receptor kinase 1 (Homo sapiens) (P25098 whole entry, looked up): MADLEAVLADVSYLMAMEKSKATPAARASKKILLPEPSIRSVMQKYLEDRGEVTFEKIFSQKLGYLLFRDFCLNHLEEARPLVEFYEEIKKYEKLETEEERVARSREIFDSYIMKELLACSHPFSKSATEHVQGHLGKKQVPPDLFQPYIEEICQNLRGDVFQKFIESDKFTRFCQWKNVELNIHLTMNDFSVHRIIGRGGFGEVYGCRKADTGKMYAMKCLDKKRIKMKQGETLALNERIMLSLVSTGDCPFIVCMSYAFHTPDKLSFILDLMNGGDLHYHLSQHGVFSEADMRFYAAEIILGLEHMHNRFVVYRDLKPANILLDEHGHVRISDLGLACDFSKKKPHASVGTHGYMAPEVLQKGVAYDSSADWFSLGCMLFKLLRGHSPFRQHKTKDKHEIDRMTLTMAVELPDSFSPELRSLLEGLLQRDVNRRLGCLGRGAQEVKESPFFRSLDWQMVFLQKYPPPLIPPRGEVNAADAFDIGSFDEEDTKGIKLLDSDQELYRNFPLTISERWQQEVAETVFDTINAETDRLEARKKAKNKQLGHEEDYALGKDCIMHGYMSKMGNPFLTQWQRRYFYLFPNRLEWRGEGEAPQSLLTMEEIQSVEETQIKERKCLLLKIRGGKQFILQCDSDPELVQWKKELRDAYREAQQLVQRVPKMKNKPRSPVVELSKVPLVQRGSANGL
Chain of Integrin beta-1 (Homo sapiens) + Integrin alpha-4 (Homo sapiens) (P05556 whole entry, looked up): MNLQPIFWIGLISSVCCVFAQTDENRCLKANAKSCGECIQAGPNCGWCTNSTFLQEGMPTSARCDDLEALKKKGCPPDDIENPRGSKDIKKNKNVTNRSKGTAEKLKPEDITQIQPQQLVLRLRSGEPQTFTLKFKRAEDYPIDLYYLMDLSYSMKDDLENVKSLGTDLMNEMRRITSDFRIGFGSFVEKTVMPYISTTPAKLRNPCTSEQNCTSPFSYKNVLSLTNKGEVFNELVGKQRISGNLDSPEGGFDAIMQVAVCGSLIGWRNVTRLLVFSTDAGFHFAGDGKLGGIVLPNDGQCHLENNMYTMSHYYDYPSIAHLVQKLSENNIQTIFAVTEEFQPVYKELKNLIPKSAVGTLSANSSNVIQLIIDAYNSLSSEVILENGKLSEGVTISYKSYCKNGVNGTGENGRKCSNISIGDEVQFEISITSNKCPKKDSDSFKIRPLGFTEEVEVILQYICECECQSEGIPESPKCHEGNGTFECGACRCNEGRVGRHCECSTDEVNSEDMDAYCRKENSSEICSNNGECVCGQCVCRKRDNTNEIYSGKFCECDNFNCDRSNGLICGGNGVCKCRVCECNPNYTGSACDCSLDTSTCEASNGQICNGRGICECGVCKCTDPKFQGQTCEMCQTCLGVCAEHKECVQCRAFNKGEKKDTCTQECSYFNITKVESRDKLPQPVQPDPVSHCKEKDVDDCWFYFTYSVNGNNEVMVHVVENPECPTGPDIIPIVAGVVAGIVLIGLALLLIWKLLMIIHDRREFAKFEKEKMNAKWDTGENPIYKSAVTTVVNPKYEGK
Chain of Integrin beta-1 (Homo sapiens) + Integrin alpha-4 (Homo sapiens) (P13612 whole entry, looked up): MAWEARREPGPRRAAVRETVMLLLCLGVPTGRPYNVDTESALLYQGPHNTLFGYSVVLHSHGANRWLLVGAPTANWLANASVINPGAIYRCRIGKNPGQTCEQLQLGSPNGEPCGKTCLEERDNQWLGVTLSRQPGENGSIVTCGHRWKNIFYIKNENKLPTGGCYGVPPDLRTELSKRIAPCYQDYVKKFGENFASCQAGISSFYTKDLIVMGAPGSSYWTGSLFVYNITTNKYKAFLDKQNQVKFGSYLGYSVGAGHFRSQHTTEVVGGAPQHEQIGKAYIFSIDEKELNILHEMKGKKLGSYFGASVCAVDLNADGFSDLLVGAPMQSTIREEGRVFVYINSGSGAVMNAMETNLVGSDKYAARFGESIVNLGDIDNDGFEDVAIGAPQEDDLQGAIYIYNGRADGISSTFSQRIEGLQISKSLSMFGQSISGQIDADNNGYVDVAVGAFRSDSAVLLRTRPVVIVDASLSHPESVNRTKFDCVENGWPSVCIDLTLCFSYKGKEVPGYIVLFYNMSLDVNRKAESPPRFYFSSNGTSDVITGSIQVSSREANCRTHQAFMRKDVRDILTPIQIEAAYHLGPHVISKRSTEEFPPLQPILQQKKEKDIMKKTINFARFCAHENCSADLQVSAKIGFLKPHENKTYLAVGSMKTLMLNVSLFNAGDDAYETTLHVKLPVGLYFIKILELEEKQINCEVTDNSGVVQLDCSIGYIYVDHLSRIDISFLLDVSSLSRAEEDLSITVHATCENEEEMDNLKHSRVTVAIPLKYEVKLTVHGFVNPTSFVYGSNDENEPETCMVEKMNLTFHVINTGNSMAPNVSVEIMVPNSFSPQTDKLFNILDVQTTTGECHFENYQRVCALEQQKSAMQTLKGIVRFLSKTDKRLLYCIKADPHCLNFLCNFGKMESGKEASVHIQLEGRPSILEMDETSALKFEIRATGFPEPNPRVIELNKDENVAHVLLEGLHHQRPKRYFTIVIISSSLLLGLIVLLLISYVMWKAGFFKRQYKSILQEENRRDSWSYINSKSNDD

On to `CCOc1ccc(OCCSc2nc3ccccc3[nH]2)cc1`, for which, in assay [1], the percent of DMSO control GFP is 98.2% (inactive). For the same compound, the GFP response vs DMSO in assay [2] is 98.5% (inactive); in [4], 108% (inactive). For the same compound, in assay [3], the percent response of DMSO control was 101% (inactive). In addition, the GFP response, % of DMSO in [5] is 83.3% (inactive). This compound showed a double positive events in assay [6] of 60.3%. The vesicle binding response in assay [6] was 186% (inactive). For the same compound, the inhibition was 16% (inactive) in assay [7], -5.21% (inactive) in [11] and 3% (inactive) in [15]. For the same compound, in assay [8], the superoxide response (% of plate) is 107% (inactive). Further, the aptamer binding inhibition in [9] was 4% (inactive). Further, the results for the response in assay [10] and in [12] were -17.3% (inactive) and 1.04% (inactive), respectively. The binding (% of control) in assay [13] is 98.7% (inactive). Further, the efflux inhibition (fraction of control) in assay [14] was 0.05 (inactive). Also, the differentiation response in assay [16] was -7.2% (inactive).

Take `CC(=O)OC(CC(=O)O)C[N+](C)(C)C` (stereo not given): in [1], the percent of DMSO control GFP is 100% (inactive). Moreover, the GFP response vs DMSO in assay [2] was 103% (inactive); in [4] it was 92.7% (inactive). In assay [3], the percent response of DMSO control was 95.4% (inactive). In addition, the GFP response, % of DMSO in assay [5] was 97.6% (inactive). This compound also displayed a double positive events in assay [6] of 65%. For the same compound, in assay [6], the vesicle binding response was 243% (inactive). The inhibition in [7] was -17.1% (inactive); in assay [11], 14.1% (inactive); in assay [15], 10% (inactive). Moreover, the superoxide response (% of plate) in [8] was 103% (inactive). The aptamer binding inhibition in assay [9] is 2% (inactive). Moreover, the response was -0.16% (inactive) in assay [10] and -2.66% (inactive) in [12]. Further, the binding (% of control) in assay [13] is 97.1% (inactive). Also, the efflux inhibition (fraction of control) in assay [14] is 0.02 (inactive). The differentiation response in assay [16] is -8.55% (inactive).

As for `CC(C)=CCCC1=CCC2C(=O)NNC(=O)C2C1` (stereo not given), the percent of DMSO control GFP in assay [1] is 98.8% (inactive). In addition, the GFP response vs DMSO is 101% (inactive) in assay [2] and 99.9% (inactive) in [4]. Besides, the percent response of DMSO control in assay [3] is 110% (inactive). Besides, in assay [5], the GFP response, % of DMSO is 99.5% (inactive). In [6], this compound gave a double positive events of 50.6%. The vesicle binding response in [6] is 61.5% (active). For the same compound, the inhibition in assay [7] was -3.16% (inactive); in assay [11], -0.62% (inactive); in [15], 4% (inactive). The superoxide response (% of plate) in [8] is 104% (inactive). The aptamer binding inhibition in [9] was 3% (inactive). The response in assay [10] is -19.2% (inactive); in assay [12] it was 51.2% (active). In addition, in assay [13], the binding (% of control) was 103% (inactive). Besides, in [14], the efflux inhibition (fraction of control) was -0.1 (inactive). Further, in assay [16], the differentiation response was -10.4% (inactive).

For `NCc1ccccc1COc1ccccc1`, the percent of DMSO control GFP in assay [1] was 105% (inactive). For the same compound, the GFP response vs DMSO in assay [2] was 109% (inactive); in assay [4], 117% (inactive). The percent response of DMSO control in assay [3] was 102% (inactive). Further, the GFP response, % of DMSO in assay [5] is 111% (inactive). For the same compound, the double positive events in assay [6] came to 62.7%. The vesicle binding response in [6] was 179% (inactive). In addition, the inhibition in assay [7] is 2.3% (inactive); in assay [11], 57% (active); in assay [15], 6% (inactive). The superoxide response (% of plate) in assay [8] was 96.7% (inactive). Also, the aptamer binding inhibition in assay [9] is 0% (inactive). Further, the response was 4.62% (inactive) in assay [10] and -3.28% (inactive) in assay [12]. The binding (% of control) in [13] was 98% (inactive). Also, the efflux inhibition (fraction of control) in [14] is 0.05 (inactive). Further, the differentiation response in [16] is -15.2% (inactive).

As to `COc1ccc2nc(C)cc(Nc3ccccc3O)c2c1`, the percent of DMSO control GFP in assay [1] is 94.2% (inactive). The results for the GFP response vs DMSO in assay [2] and in [4] were 108% (inactive) and 115% (inactive), respectively. Also, the percent response of DMSO control in assay [3] was 90.1% (inactive). For the same compound, in assay [5], the GFP response, % of DMSO is 99.4% (inactive). The same compound yielded a double positive events in assay [6] of 58%. In assay [6], the vesicle binding response was 120% (inactive). For the same compound, the inhibition is -7.25% (inactive) in assay [7], 3.21% (inactive) in assay [11] and 9% (inactive) in assay [15]. Further, the superoxide response (% of plate) in assay [8] is 91.3% (inactive). Besides, the aptamer binding inhibition in [9] was -3% (inactive). In addition, the response was 7.69% (inactive) in assay [10] and 1.21% (inactive) in assay [12]. Besides, the binding (% of control) in [13] is 101% (inactive). Further, in assay [14], the efflux inhibition (fraction of control) is 0.01 (inactive). Also, the differentiation response in [16] is -20% (inactive).

The inhibition is the relative decrease from the control value, in per cent.
